Screening results deposited in PubChem by Broad Institute.
HIF act: HIF pathway transcriptional activators, primary screen, cell-based, U2OS HRE-luciferase, luminescence; U2OS HRE-luciferase reporter; normalized: DMSO 0%, desferrioxamine 100%; activation, % at 7.5 µM (by protocol); 300,000 tested, 0.32% active; AID 1910, 2009;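 active = mean activation of at least 10% of the iron chelator positive control signal, with at least half of replicates also reaching 10%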
Rce1 inhib: yeast Rce1p protease inhibitors, primary screen, biochemical, fluorescence, cell-free homogeneous; AID 2563, 2010; CAAX prenyl protease 2 (Saccharomyces cerevisiae (strain ATCC 204508 / S288c)), Q03530; yeast membranes, quenched prenylated peptide cleavage fluorescence; 290,000 tested, 0.27% active; calls only;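 active = fall in fluorescence gain of 50% or more versus controls, with final raw signal at or below 3038400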;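 note: plate controls were neutral control wells for no effect and wells lacking membranes for full effect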
Target sequence (Q03530 whole entry, looked up): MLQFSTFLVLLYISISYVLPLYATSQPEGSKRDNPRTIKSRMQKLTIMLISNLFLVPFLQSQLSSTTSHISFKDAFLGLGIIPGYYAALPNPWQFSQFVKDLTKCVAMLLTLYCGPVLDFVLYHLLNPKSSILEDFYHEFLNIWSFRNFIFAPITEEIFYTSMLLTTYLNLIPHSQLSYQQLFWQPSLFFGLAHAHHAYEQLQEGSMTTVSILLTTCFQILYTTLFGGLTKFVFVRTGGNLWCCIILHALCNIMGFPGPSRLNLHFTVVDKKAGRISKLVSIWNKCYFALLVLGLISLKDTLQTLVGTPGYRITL
PGC1a acetyl inh: inhibitors of PGC1a acetylation signal, primary screen, cell-based, U2OS, AlphaScreen, inhibitor mode; inhibition, % at 15.6 µM; 350,000 tested, 0.17% active; AID 651687, 2012; AlphaScreen anti-acetyl-lysine; with virally co-expressed GCN5 acetyltransferase;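 active = every replicate shows inhibition of at least 40%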;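 note: 0% = neutral control wells and 100% = positive control wells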
AI-2 QS modul: Vibrio harveyi AI-2 quorum sensing modulators, primary screen, JMH597 strain, luminescence/OD600 ratio; Vibrio harveyi JMH597 AI-2 luminescence/OD600 ratio, 9 h; hits give low values; strain lacks LuxN and CqsS sensors; 0 = neutral-control median; activity change, % at 7.5 µM; 300,000 tested, 0.4% active; in the data active = activity change below about -75%, passing the limit was not always enough;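 note: luminescence divided by OD600 gain over 9 h not by final OD600 alone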
C2C12 statin: suppressors of statin myotoxicity in C2C12 myotubes, primary screen, cell-based, single point, plate reader. C2C12 myotubes + simvastatin, ATP luminescence, 48 h; scaled: DMSO 0, geranylgeraniol control 100. rescue of ATP level, % at 7.49 µM. 330,000 tested, 0.78% active;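 active = mean ATP rescue above about 67%, or every replicate alone reaching that limit, limit read from the data, passing the limit was not always enough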;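 note: myotubes were challenged with 10 µM simvastatin during compound exposure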
* = called active by the depositor; i = inactive; ? = inconclusive; nt = no result shown; + = active, no number. Rows were chosen to be rich in hits. Some 1.3% of all compounds tested hit in one or more screens of this group.

SMILES	HIF act	Rce1 inhib	PGC1a acetyl inh	AI-2 QS modul	C2C12 statin
COc1ccc(CN(C)C[C@@H]2Oc3ccc(NC(=O)CCCCCC(=O)Nc4ccccc4N)cc3CC(=O)N([C@H](C)CO)C[C@H]2C)cc1	nt	nt	12.6	nt	nt
Cc1ccc(Nc2ccccc2)cc1	-1.8	i	-3.4	14.6	-0.8
CN(C)CCCNc1nc(N)c([N+](=O)[O-])c(NCCO)n1	0.0	i	-11.6	17.3	87.3*
COc1ccc(NC(=O)Cn2cc(C#N)c3ccccc32)cc1	-0.1	i	-11.6	5.1	nt
Cc1nc2cc(C(=O)NCCN3CCOCC3)ccc2n1-c1ccc(F)cc1F	-0.1	i	4.6	20.2	98.2*
Cc1occc1C(=O)NNC(=O)C1CCCCC1	-0.5	i	nt	21.7	nt
Cc1cccc(-c2noc(Cc3ccccc3)n2)c1	2.6	i	-8.8	-69.0	5.9
Cc1cc(Cl)ccc1OC(C)C(=O)Nc1ccccc1N1CCOCC1 (configuration not stated)	-0.7	i	-14.7	11.1	93.9*
Oc1ccc(-c2cn3cc(C(F)(F)F)ccc3n2)cc1	1.0	+	nt	-0.8	nt
CCOc1ccccc1NC(=O)c1ccccc1N(C)S(C)(=O)=O	-0.2	nt	3.1	17.7	151.2*
COC(C/C=C/[C@@H](O)[C@H](C)OCc1ccccc1)OC	0.4	+	nt	-2.1	5.9
N#Cc1cccc(-c2ccc([C@H]3[C@@H](CO)N4CCCCN(C(=O)Nc5ccccc5)C[C@@H]34)cc2)c1	nt	nt	0.8	nt	nt
N#C/C(=C/c1ccccc1OCc1ccc(F)cc1)c1ccc(C(=O)O)cc1	-2.2	i	-2.3	26.3	-11.7
O=c1cc(-c2ccccc2)cc(-c2ccccc2)n1O	-1.0	i	nt	-82.1*	4.3
Cc1ccccc1NC(=O)CN(C)S(=O)(=O)c1ccc(-c2ccc(=O)[nH]n2)s1	519.2*	i	4.1	10.3	0.6
COc1ccc(C2(CNC(=O)CCC(=O)O)CCCC2)cc1	0.2	i	8.3	14.0	86.5*
COc1ccc(Cn2nnnc2C(c2cc3cc(C)ccc3[nH]c2=O)N2CCOCC2)cc1 (configuration not stated)	-0.3	i	nt	11.3	-13.0
C[C@H](CO)N1C[C@H](C)[C@@H](CN(C)C(=O)Nc2ccccc2)Oc2ccc(NC(=O)Cc3cn(C)c4ccccc34)cc2C1=O	nt	nt	-6.5	nt	9.8
O=C(c1ccc([N+](=O)[O-])o1)N1CCN(c2nc3c(Cl)cccc3s2)CC1	0.1	i	nt	-0.5	?
CCOC(=O)c1cnn(-c2ccccc2)c1-n1cccc1	1.8	i	-23.4	-8.2	106.9*
O=c1ccnc(NCCc2ccccc2)[nH]1	nt	i	2.7	23.8	98.7*
CCCC(=O)Nc1ccc2c(c1)C(=O)N(C)[C@@H]1CC[C@H](CC(=O)NCc3ccccc3Cl)O[C@H]1CO2	nt	nt	-3.7	nt	-11.6
CCCN(CCC)C(=O)Cn1c(=O)n(CCCCC(=O)NC2CCCC2)c(=O)c2ccccc21	0.2	i	4.6	28.1	96.5*
Cc1cc(C)c(C(=O)NC2CC(C)(C)Cc3c2cnn3-c2cccc(F)c2)[nH]1 (configuration not stated)	-0.8	i	nt	28.2	-0.4
CO[C@@H]1CN(C)C(=O)c2cc(NS(C)(=O)=O)ccc2OC[C@@H](C)N(C(=O)C2CC2)C[C@H]1C	nt	nt	-8.7	nt	7.5
SMILES	HIF act	Rce1 inhib	PGC1a acetyl inh	AI-2 QS modul	C2C12 statin
Cn1c(SCc2nc(-c3ccc(Cl)cc3)no2)nnc1-c1cccs1	0.4	i	6.1	25.6	83.8*
COc1ccc(CC(=O)Nc2cc(C)on2)cc1	0.2	i	3.1	16.6	136.9*
CCCn1c(=S)[nH]c2cc(C(=O)N3CCN(C)CC3)ccc2c1=O	nt	nt	13.1	nt	-13.0
O=C(O)c1ccccc1NCCO	0.2	+	nt	6.9	nt
C[C@@H]1CN([C@H](C)CO)C(=O)Cc2cc(NC(=O)Cc3cn(C)c4ccccc34)ccc2O[C@H]1CN(C)Cc1ccc(-c2ccccc2)cc1	nt	nt	-7.5	nt	93.0*
OC(COCc1ccco1)CN1CCN(C(c2ccccc2)c2ccccc2)CC1 (configuration not stated)	-0.4	nt	-9.2	13.8	10.4
Nn1c(SCc2ccc(F)cc2)nnc1-c1cccnc1	0.4	i	-3.8	-71.4	nt
C[C@H]1CN([C@@H](C)CO)C(=O)c2cc(C3=CCCC3)cnc2O[C@H]1CN(C)S(=O)(=O)c1cn(C)cn1	nt	nt	12.7	nt	-0.1
C[C@@H]1CN([C@H](C)CO)C(=O)c2cc(NC(=O)Cc3cn(C)c4ccccc34)ccc2O[C@@H]1CN(C)C(=O)Nc1ccccc1	nt	nt	107.6*	nt	33.7
CC1(c2ccccc2Cl)NC(=O)N(CC(=O)Nc2ccc(N3CCOCC3)cc2)C1=O (configuration not stated)	nt	nt	nt	nt	0.3
O=C(Nc1ccccc1)N1CCCCN2[C@H](CO)[C@H](c3ccc(C#Cc4ccccn4)cc3)[C@H]2C1	nt	nt	-5.7	nt	nt
Cc1ccccc1C(=O)N1CCN(c2ccc([N+](=O)[O-])c(NCc3ccco3)c2)CC1	0.7	i	0.7	-0.6	129.5*
CCC1S/C(=C(\C#N)C(=O)NCc2ccco2)N(c2ccc(F)cc2)C1=O (configuration not stated)	0.4	i	12.8	9.0	13.4
O=[N+]([O-])c1cccc(C(=Nc2ccccc2)NO)c1	0.4	i	nt	-33.0	nt
COc1cc(-c2noc(-c3ccccc3C(=O)NCc3ccco3)n2)cc(OC)c1OC	-0.2	i	-9.5	26.4	100.2*
Fc1ccc(CSc2nnc(Cc3sc(-c4ccccc4)nc3-c3ccccc3)o2)cc1	0.3	i	-5.9	18.8	-6.0
CCN(Cc1ccccc1)S(=O)(=O)c1ccc(C(=O)N(CCCN(C)C)c2nc3cc(C)cc(C)c3s2)cc1	0.0	+	-10.4	6.0	-16.7
Cc1cc(-c2ccccc2)cc(=O)[nH]1	nt	nt	-7.8	nt	nt
O=C(NNC(=S)NC(=O)c1cccc([N+](=O)[O-])c1)c1ccc(Br)cc1	-0.1	i	15.1	-211.8*	-10.1
C[C@H]1CCCCO[C@@H](CN(C)Cc2ccc(C(=O)O)cc2)[C@@H](C)CN([C@@H](C)CO)C(=O)c2cc(NS(=O)(=O)c3ccc(F)cc3)ccc2O1	nt	nt	2.3	nt	nt
FC(F)(F)c1cc(Oc2ccccc2)ncc1-c1nnc(-c2ccccc2Cl)o1	0.3	+	5.8	3.7	-0.3
Oc1ccc2ccccc2c1N=Nc1ccccn1	33.5*	i	-0.8	22.6	24.6
COCCNC(=O)CSc1nc2ccccc2c2nc(C)nn12	0.1	i	7.8	10.5	124.0*
C/C=C/c1ccc2c(c1)O[C@@H](CN(C)C(=O)C1CCC1)[C@@H](C)CN([C@@H](C)CO)S2(=O)=O	nt	nt	-1.2	nt	15.0
